These results are taken from PubChem BioAssay (NCI).

Molecules are shown by their SMILES. About 83,000 compounds went through this panel and 20% of them were active in at least one assay; those are over-represented in the sample as a whole.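 Cell lines were cultured in 96-well plates, exposed to a single compound concentration, and assessed for percent growth 48 hours later.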 Values without a mark were called inactive. The source made the active and inactive calls.

This assay relates to OVCAR-8 ovarian. The experiment in a line: NCI-60 one-dose screen, 48 h (100 = growth as untreated, 0 = no growth, -100 = all killed). The following applies: 10 µM. The procedure: Growth inhibition of the OVCAR-8 human tumor cell line is measured as a screen for anti-cancer activity. Cells are grown in 96 well plates and exposed to the test compound for 48 hours. Compounds are tested at a single concentration, which is 10^-5 M for most compounds. The reported endpoint is percent growth (GI% or GIPRCNT), where numbers from 0 - 100% represent growth inhibition, and numbers from -100% - 0 represent cell death. For example, a value of 40 represents 60% growth inhibition. A value of 0 means no net growth occurred over the course of the experiment. A value of -40 indicates 40% of cells at the beginning of the experiment died by the end of the experiment. A value of -100 means all cells are dead at the end of the experiment.
NCI-60 Human Tumor Cell Lines Screen was performed using the standard one-dose NCI protocol, which is described in more detail at https://dtp.cancer.gov/discovery_development/nci-60/default.htm.
Compounds with GIPRCNT values below 10 were considered active. Activity score was based on GIPRCNT using the following formula: […]
Score is 0 for GIPRCNT values of 100 or above, 50 for GIPRCNT values of 0, and 100 for GIPRCNT values of -100.
As for `COc1ccc(-c2ccc(SCC(=O)Nc3ccc(C#N)cc3)nn2)cc1`, the growth was 88.8%.

For `O=C(Nc1nc2ccccc2s1)c1ccc(Br)cc1`, the growth was 98.5%.

On to `N#Cc1c(Cl)nc(SCc2ccc(F)cc2)nc1-c1ccc(F)cc1`, for which the growth is 89.2%.

As to `COc1ccccc1[C@H]1C(C(=O)c2ccc(Cl)cc2)C2(N[C@@H]1c1ccccc1)C(=O)Nc1ccccc12` (stereo not given in full), the growth was 4.63% (active).

On to `COc1ccc2[nH]c(=O)c(CSc3ccc(Nc4nccc(-c5ccc(Cl)cc5)n4)cc3)cc2c1`, for which the growth is 70.3%.

Consider `C/C(=C\c1ccc(O)cc1O)c1ccc2ccc(O)cc2[o+]1`, for which the growth was 9.36% (active).

Take `CC1=N/C(=C\c2ccc(N(C)C)cc2)C(=O)N1CCc1ccc(S(N)(=O)=O)cc1`: the growth was 97.9%.

With `CC(=O)Nc1ccc(-c2cn(-c3cccc(C(=O)Nc4cc(C(F)(F)F)cc(C(F)(F)F)c4)c3)nn2)cn1`, the growth was -32.8% (active).

Turning to `Oc1ccc(/C=C2\CCCc3cc4ccc(O)cc4[o+]c32)c(O)c1`, the growth is -56.9% (active).

Regarding `O=C1Nc2ccc(F)cc2/C1=C/c1cccc(OCc2ccccn2)c1`, the growth is 25.7%.

As to `O=C(NO)c1ccc(CNc2nc(-c3ccccc3)c3ccccc3n2)cc1`, the growth was 6.42% (active).

In the case of `C/C(=C\CC/C=C(\C)CC/C=C(\C)CC[C@@H](O)C(C)(C)O)CC/C=C(\C)CC[C@@H](O)C(C)(C)O`, the growth is 47.6%.

Regarding `CCOP(=O)(OCC)O[C@H]1CCC(=O)[C@@H]2[C@H]1[C@H]1C[C@@H]3[C@@]4(C)CCCC(C)(C(=O)OC)[C@@H]4CC[C@@]23C=C1C(C)C` (stereo not given in full), the growth is 55.5%.

In the case of `COc1cccc(/C=N/NC(=O)c2ccc3nc(-c4ccc(Cl)cc4)[nH]c3c2)c1O`, the growth is -84.6% (active).

Regarding `O/N=C(\CSc1nnc(-c2c[nH]c3ccccc23)n1-c1ccccc1)c1ccc(Br)cc1`, the growth was -41.7% (active).

Take `Nc1nc(-c2ccccc2)cs1`: the growth was 37.7%.

`COc1ccc(N2N=C(c3ccc4c(c3)OCCO4)CC2c2cccc(NC(=O)CCCNS(=O)(=O)c3ccc(F)cc3)c2)cc1` (stereo not given): the growth is 87.7%.

Consider `CCCCSc1nc(Nc2ccc(/C(C)=N/NC(N)=S)cc2)c(C#N)c(-c2ccc(F)cc2)n1`, for which the growth is 7.66% (active).

Consider `O=C(CNc1nc(-c2ccccc2)cs1)Nc1ccc([N+](=O)[O-])cc1Cl`, for which the growth is 30.4%.

For `N#Cc1c(-c2ccc(Cl)cc2)cc(-c2ccccc2)nc1OCc1ccccc1`, the growth is 93%.

Consider `O=C1Nc2ccc(Cl)cc2/C1=C/c1cccc(OCc2ccccc2)c1`, for which the growth was 14.6%.

In the case of `COc1ccc(-c2nc(S(=O)(=O)c3ccc(C)cc3)c(S(=O)(=O)CC(=O)N(C)Cc3ccccc3)o2)cc1`, the growth is 29.2%.

Consider `Cc1nc2c(cnn2-c2ccccc2)c(=O)n1-c1ccc(NC(=O)c2ccc(F)cc2)cc1`, for which the growth is 63.7%.

For `COc1csc(/C=N/NC(=O)c2[nH]c3ccc(Br)cc3c2-c2ccccc2)c1`, the growth is 2.26% (active).

In the case of `N#C/C(=C\c1ccc(N(c2ccccc2)c2ccccc2)cc1)C(N)=O`, the growth is 75.1%.

On to `O=C(c1ccc([N+](=O)[O-])c([N+](=O)[O-])c1O)n1[nH]c(=O)c2ccccc2c1=O`, for which the growth is 55.5%.

Turning to `CCN1CCN(c2ccc(NC(=O)Nc3ccc(-c4cc(C(=O)NC(C)C)c5ncccc5n4)cc3)cc2C(F)(F)F)CC1`, the growth is -83.3% (active).

For `COC(=O)c1c(C(=O)OC)c2n(c1C)[C@@H]([C@@H](C)[C@H]1CC[C@H]3[C@@H]4CCC5=CC(=O)CC[C@]5(C)[C@H]4CC[C@]13C)SC2`, the growth was 26.7%.

As to `COc1cccc(COc2ccc(/C=C3\Oc4cc(O)ccc4C3=O)cc2)c1`, the growth is 23.6%.

With `COc1ccc([C@H]2C(C(=O)c3ccc(Cl)cc3)C3(N[C@@H]2c2ccccc2)C(=O)Nc2ccc(Br)cc23)cc1` (stereo not given in full), the growth is 14.9%.

With `O/N=C(\CSc1nnc(-c2c[nH]c3ccccc23)n1-c1ccccc1)c1ccc(Cl)cc1`, the growth was 6.37% (active).

Consider `CCCCSc1nc(Nc2ccc(/C(C)=N/NC(N)=S)cc2)c(C#N)c(-c2ccccc2)n1`, for which the growth is 15.1%.

Regarding `CN(C(=O)c1ccc(C(F)(F)F)cc1C(F)(F)F)c1sc2c(c1C#N)CCC(=O)C2`, the growth was 82.2%.

Turning to `Cc1cc(C)nc(SCC(=O)Nc2ccc(S(N)(=O)=O)cc2)n1`, the growth is 105%.

For the compound `CN1CCc2c(sc3ncnc(N/N=C/c4cn(-c5ccccc5)nc4-c4ccc(Br)cc4)c23)C1`, the growth is 4.42% (active).

Consider `C=C[C@@]12CN3CC[C@]1(O)[C@@](C(=O)OC)(CO2)c1[nH]c2ccccc2c1C3`, for which the growth was 62.8%.

As to `COc1cc(C2CC(c3ccccc3)=Nc3c(N)nc(N)nc3N2)ccc1Oc1nc(Nc2ccc(F)cc2)nc(N(C)C)n1` (stereo not given), the growth is 40.4%.

For `O=C(Nc1ccc(OCC(=O)c2ccccc2)cc1)Nc1ccc(Cl)c(C(F)(F)F)c1`, the growth is 29.8%.

Regarding `COc1cc(/C=C/C(=O)c2cc(OC)c(OC)c(OC)c2)ccc1Oc1nc(Nc2ccc(F)cc2)nc(N(C)C)n1`, the growth was -59.6% (active).

Consider `COC(=O)C[C@](O)(CCCC(C)(C)O)C(=O)O[C@H]1C(OC)=C[C@@]23CCC(=O)N2CCc2cc4c(cc2[C@@H]13)OCO4`, for which the growth was 107%.
